# Sampled rows, rich in hits. Any-hit rate of the full collection: about 8.2%.
# SW480 rereplic – inducers of DNA re-replication in SW480 colon cancer cells | SW480 DNA re-replication, Hoechst DNA content imaging, 48 h | Potency, µM (titrated, usually from 46.1 µM), for inactives: at the top dose re-replication activation, most hits filed as activators | 1.8% of 340,000 active; note: % of control where 0% means no effect; nearly all actives have a fitted effect of over 55% in size
#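 Cells (250 per well) received 23 nL compound or DMSO by pin tool and were kept 48 hr at 37 C, 5% CO2. Nuclei were then stained with Hoechst for 40 min and scanned for DNA content.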
# KB-3-1 tox – KB-3-1 parental cell cytotoxicity; Potency, µM (highest dose often 46.1 µM), usual class: cytotoxic; KB-3-1 viability, CellTiter-Glo ATP luminescence, 72 h; 1.4% of 400,000 active; AID 1347075; note: % is set by controls: 0 for no effect and ±100 for the full control effect; nearly all actives have a fitted effect of over 60% in size
#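 KB-3-1 cells, DMEM (no phenol red) + 10% FBS; compound by pin transfer, 72 h, 37 °C. Readout: CellTiter-Glo luminescence after 10 min. Data normalized, curve-fitted.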
# KB-V1 cytotox – KB-V1 MDR subline cytotoxicity | Potency, µM (highest dose often 46.1 µM), hits mostly cytotoxic | KB-V1 MDR cells viability, CellTiter-Glo, 72 h | AID 1347076 | 3.4% of 400,000 active; note: % is set by controls: 0 for no effect and ±100 for the full control effect; nearly all actives have a fitted effect of over 60% in size
#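 Cytotoxicity via CellTiter-Glo luminescence after 72 h compound exposure at 37 degrees C. Cells: drug-selected KB-V1 line, DMEM phenol-red free plus 10% FBS. Compounds tested at multiple concentrations; normalized data fitted to concentration-effect curves.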
# MCF10A rerep – inducers of DNA re-replication in MCF 10A breast cells | MCF 10A DNA re-replication, Hoechst nuclear intensity, 48 h | AID 624296 | Potency, µM (series often up to 46.1 µM), inactives show top-dose activity, positive = re-replication, usual class: activators | 2.9% of 350,000 active; note: % of control where 0% means no effect; nearly all actives have a fitted effect of over 50% in size
# ELG1 DNA repair – inhibitors of ELG1-dependent DNA repair in HEK293T cells; HEK293T ELG1-luciferase reporter, luminescence, 16 h; DNA damage induced by 5-fluorouridine; Potency, µM (titrated, usually from 46.1 µM), inactives show at the highest dose activity change, negative = inhibition, hits mostly inhibitors; 2.3% of 330,000 active; AID 504467; note: % is set by controls: 0 for no effect and ±100 for the full control effect; nearly all actives have a fitted effect of over 55% in size
#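 HEK293T cells expressing luciferase-tagged ELG1 (2,000/well) received 5-Fluorouridine plus compound or DMSO for 16 hr at 37 °C. Luciferase was read by ONE-Glo luminescence after 30 min at room temperature.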
# * = called active by the depositor; i = inactive; ? = inconclusive; / = no result shown; [ ] = remark or other dose. Calls come from the whole dose curve; as a rule, active = well fitted curve in the direction sought with a large enough effect; inconclusive = small, poorly fitted or top-dose-only effect, or another doubt; inactive = no such curve, though single readings can be large; an effect the other way counts as inactive or inconclusive. Potency is the fitted concentration of half-maximal effect.
SMILES,SW480 rereplic,KB-3-1 tox,KB-V1 cytotox,MCF10A rerep,ELG1 DNA repair
O=[N+]([O-])c1cc(/C=N/NC(=S)Nc2ccccc2Cl)ccc1Cl,5%,18µM*,?,?,0%
CC(C)NC(=O)c1onc(CSc2ccc(F)cc2)c1C(=O)NC(C)C,-1%,i,i,1%,7%
Cc1nn(Cc2ccc(Cl)c(Cl)c2)c(C)c1NC(=O)c1sc2ccccc2c1Cl,1%,?,?,?,?
O=C(O)c1ccc(N/N=C/c2ccc(-c3ccc(Br)cc3)o2)cc1,21µM*,i,i,?,?
COc1cc2c(cc1OC)C(c1ccc(Br)cc1)CC(=O)N2 (stereo unspecified),?,i,i,0.65µM*,-6%
CCC(CCc1ccccn1)C(=O)c1ccccc1 (stereo unspecified),17%,i,?,12%,/
CCC(Sc1nc(-c2ccc(F)cc2)nc2c1Cc1c(CO)cnc(C)c1O2)C(=O)Nc1ccc(F)cc1 (stereo unspecified),/,i,i,/,/
C[C@H](CO)N1C[C@H](C)[C@@H](CN(C)Cc2ccccc2)OCc2cnnn2CCCC1=O,/,i,i,/,/
CC(C)CCNC(=O)C1CCN(c2nc3ccccc3o2)CC1,-3%,?,13µM*,-6%,?
Cc1ccc(Oc2nc3c(c(=O)n(Cc4ccccc4Cl)c(=O)n3C)n2C)cc1C,/,i,i,/,/
O=C(N/N=C/c1ccc(F)cc1)c1c(O)c2ccccc2[nH]c1=O,/,?,10µM*,?,?
Cc1ccccc1NS(=O)(=O)c1ccc(C(=O)NCC(c2ccco2)N(C)C)cc1 (stereo unspecified),2%,i,15µM*,?,-14%
CN(C)/C=C1/OC(=O)C(C#N)=C1c1ccc(Cl)cc1,?,i,i,18µM*,-1%
CC(=O)N1N=C(c2ccccc2O)CC1c1cccs1 (stereo unspecified),-1%,i,i,?,0%
O=[N+]([O-])c1ccc(N=NN(CCO)CCO)cc1,23µM*,i,i,10%,20%
CCOc1ccc2oc(C(=O)N(C)CC(=O)Nc3ccc(OCC)c(OCC)c3)c(C)c2c1,-6%,i,i,13%,?
CCOC(=O)c1sc(Nc2nc3cc4c(cc3s2)OCO4)cc1C,-7%,i,i,?,?
CC1=Nc2cc(C(=O)NCCCOC(C)C)ccc2Sc2ccc(C)cc21,6.5µM*,2.9µM*,4.1µM*,9.2µM*,?
Cc1ccc(C(=O)CCNc2ccc(Br)cc2)o1,0%[9.22 µM],i,i,?,/
CS(=O)(=O)N(CCC#N)Cc1ccc(/C=C2\C(=O)Nc3ccccc32)o1,-3%,i,i,1%,7.3µM*
COc1ccc(S(=O)(=O)Nc2ccc3c(c2)C(=O)N([C@H](C)CO)C[C@H](C)[C@@H](CN(C)C(=O)Nc2ccccc2)O3)cc1,2%,i,i,6%,19%
Cc1cccc(-n2c(C)cc(/C=C3\NC(=O)NC3=O)c2C)c1,?,i,?,16µM*,?
O=C(CCC1N=C2c3ccccc3N=C(SCc3ccccc3Cl)N2C1=O)NCCc1ccccc1 (stereo unspecified),/,i,i,/,/
O=C(CC1C(=O)NCCN1Cc1cccc(Oc2ccccc2)c1)NCc1cccnc1 (stereo unspecified),5%,i,i,12%,1%
CC(=O)c1cccc(NC(=O)COC(=O)Cn2cnc3ccccc32)c1,9%,?,?,14%,0%
SMILES,SW480 rereplic,KB-3-1 tox,KB-V1 cytotox,MCF10A rerep,ELG1 DNA repair
COc1ccc(CNC(=O)Cn2ccc3cc(S(=O)(=O)N4CCCCC4)ccc32)c(OC)c1,/,i,i,/,/
COc1ccc(-c2noc(CCC(=O)N3CCN(c4ccccc4Br)CC3)n2)cc1,-14%,i,i,?,3%
CCOC(=O)Cc1csc(NC(=O)c2ccc(S(=O)(=O)N3CCCCC3)cc2)n1,-5%,i,15µM*,5%,-34%
COc1ccc(-c2noc3c2-c2nc(-c4ccccc4C)sc2CC3)cc1,21µM*,18µM*,?,?,/
COc1ccc(NC(=O)CC(C)n2nc(C)cc2C)cc1Cl (stereo unspecified),/,i,i,/,/
CCSc1nc2sc3c(c2c(=O)n1-c1ccccc1)CCN(C(C)C)C3,-1%,i,i,18µM*,-28%
Cc1nc2ccccc2c(=O)n1/N=C/c1cn[nH]c1-c1ccccc1,-5%,?,i,10%,?
CCOC(=O)C(CC)n1cnc2c(nnn2-c2ccccc2)c1=O (stereo unspecified),-11%,i,i,3%,10%
Cc1cccc(CS(=O)(=O)c2nnc([C@H](Cc3ccccc3)NC(=O)OC(C)(C)C)o2)c1,?,?,?,3.3µM*,3%
c1ccc2nc(-c3nc4ccccc4o3)ccc2c1,1%,11µM*,i,-14%,?
COc1ccc2c(c1)CCc1c(C(=O)NCCN3CCOCC3)noc1-2,2%,i,12µM*,-2%,4%
CCc1ccc(-c2cc(C)no2)cc1S(=O)(=O)N1CCN(c2cccc(C)c2C)CC1,-29%,?,?,?,-18%
O=c1c2ccccc2[nH]c2ccc(O)cc12,23µM*,i,i,-12%,?
Cc1ccc(C(=O)NCCn2c(N)c(C#N)c3nc4ccccc4nc32)cc1,21µM*,?,i,?,-2%
O=C(c1ccc(CSCc2ccccc2F)o1)N1CCN(c2ccc(N3CCOCC3)nn2)CC1,-1%,i,i,0%,18µM*
CN(Cc1ccccc1)C(=O)COC(=O)c1cc([N+](=O)[O-])ccc1N1CCOCC1,-5%,i,?,-2%,-1%
CCCCCCCCN1C(=O)[C@H](CC(=O)N2CCN(C(=O)c3ccco3)CC2)C[C@@]2(C(=O)OC)CC(C)(C)CC=C12,/,i,?,/,/
COC(=O)CNc1nc(C2CC2)nc2c1nnn2Cc1ccccc1Cl,-12%,i,i,27%,-8%
Cc1c2n(c3ccccc13)CC/C2=N\O,1%,?,5.2µM*,1%,?
CC(C(=O)Nc1ccccc1)N(c1cccc(Cl)c1)S(C)(=O)=O (stereo unspecified),-11%,?,i,-14%,5%
